Consider 40 compounds from PubChem BioAssay (NCATS).

Records with an inconclusive call do not appear. Where a call stands in place of a potency, no number is given. Active and inactive are the calls of the source. The call rests on the fitted dose curve; in most records, active means well fitted inhibition curve with a large enough effect; inconclusive means small, poorly fitted or top-dose-only effect; inactive means flat fitted curve, though single readings scatter. Where a SMILES comes first, the peptide text is derived from it. Bridges are numbered along the chain shown (N, C = ends). [ ]: non-standard residue; d: D form. The star is where a group is joined. X1 = CCC(C)C(N)C1=NC(C(=O)*)CS1; dOrn = NCCC[C@@H](N)C(=O)O; 2Abz = Nc1ccccc1C(=O)O

Chain of Calcium and integrin-binding protein 1 (Homo sapiens) (Q99828 whole entry, looked up): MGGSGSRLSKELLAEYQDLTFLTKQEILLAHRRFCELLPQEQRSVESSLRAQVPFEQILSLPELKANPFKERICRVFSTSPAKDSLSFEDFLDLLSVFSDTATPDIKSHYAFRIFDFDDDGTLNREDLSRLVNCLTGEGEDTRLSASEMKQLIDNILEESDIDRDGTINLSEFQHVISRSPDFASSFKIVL

This experiment addresses Calcium and integrin-binding protein 1 (Homo sapiens) (UniProt Q99828). The experiment in a line: Primary qHTS for Identification of Calcium Integrin Binding Protein 1 (CIB1) Competitor (AID 1508620). Further: top concentration of the series differs between compounds. To be noted: CIB1-GST / FITC-alphaIIb peptide fluorescence polarization; series mostly up to 57.7 µM. Summed up:
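Fluorescence polarization competition: GST-tagged CIB1 (1 uM final) preincubated with compound 15 min at room temperature, then FITC-labelled alphaIIb peptide (100 nM final) added. After 15 min at room temperature, polarization read at Ex 480/Em 540.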
Take `CCCCCCc1cccc(NC(=O)[C@H](N)CCP(=O)(O)O)c1`: the Potency result was “inactive”.
Regarding `COc1cc(N2CCC(O)CC2)ccc1Nc1cc(Nc2ccccc2S(=O)(=O)C(C)C)c2cc[nH]c2n1`, the Potency result is “inactive”.
On to `CC1CCC2C(C(=O)O)=CC3CC(C)(C)CC132` (stereo not given), for which the Potency entry is “inactive”.
Turning to `CCC(C)C1NC(=O)C2CCCN2C(=O)C(C(C)C)NC(=O)c2ccccc2NC(=O)C(Cc2ccc(O)cc2)NC(=O)C(C)NC(=O)C(C(C)O)NC1=O` (stereo not given) (cyclo([2Abz]VPITAY); configuration not given here), the Potency result is “inactive”.
Turning to `CC1(O)CCC2C(C(=O)O)=COC(OC3OC(CO)C(O)C(O)C3OC(=O)/C=C/c3ccc(O)cc3)C21` (stereo not given), the Potency result was “inactive”.
`C=C(C(=O)O)C1CCC(C)C2CCC(=O)OC2(C)C1` (stereo not given): the Potency entry is “inactive”.
Regarding `C[C@]1(O)CC[C@@H]2C(C(=O)O)=CO[C@@H](O[C@@H]3O[C@H](COC(=O)c4ccc(O)cc4)[C@@H](O)[C@H](O)[C@H]3O)[C@@H]21`, the Potency entry is “inactive”.
In the case of `CC(O)(CC(=O)O)CC(=O)O[C@@H]1[C@@H](O)[C@H](OCCc2ccccc2)O[C@H](CO)[C@H]1O` (stereo not given in full), the Potency entry was “inactive”.
Turning to `COc1ccc([C@@H]2N[C@H](C(=O)O)Cc3c2[nH]c2ccccc32)cc1CN1CCN(c2ccccc2F)CC1`, the Potency entry was “inactive”.
Take `CC(c1c[nH]c2ccccc12)C(O)C(=O)O` (stereo not given): the Potency result was “inactive”.
As to `CCCC1=CC2=C(CO1)C(=O)C(C)(OC(=O)c1c(C)cc(OC)cc1O)C(O)C2` (stereo not given), the Potency result is “inactive”.
For the compound `C[C@@H]1O[C@@H](O[C@H]2[C@H](O[C@H]3CO[C@@H](O[C@H]4CC[C@@]5(C)C(CC[C@]6(C)C5CC[C@]57OC[C@@]8(CC[C@](C)(CO)CC85)[C@H](O)C[C@]76C)C4(C)C)[C@H](O[C@@H]4O[C@H](CO)[C@@H](O)[C@H](O)[C@H]4O)[C@H]3O)O[C@H](CO)[C@@H](O)[C@@H]2O)[C@H](O)[C@H](O)[C@H]1O` (stereo not given in full), the Potency entry was “inactive”.
In the case of `NCc1ccc(OCCCc2sc(-c3ccc4c(c3)/C(=N/Nc3nc5ccccc5s3)CCC4)nc2C(=O)O)cc1` it was “inactive”; in that of `COc1cc(C2Oc3c(OC)cc(CCCO[C@@H]4O[C@H](CO)[C@@H](O)[C@H](O)[C@H]4O)cc3C2CO)ccc1O` (stereo not given in full), “inactive”.
In the case of `O=C(NCc1ccc(OC(F)(F)F)cc1)C1c2ccccc2C(=O)N1C1CCOCC1` (stereo not given) it was “inactive”; in that of `Nc1ccn([C@@H]2C(F)=C(CO)[C@@H](O)[C@H]2O)c(=O)n1`, “inactive”; in that of `C=C[C@H]1[C@H](O[C@@H]2O[C@H](CO[C@@H]3OC[C@](O)(CO)[C@H]3O)[C@@H](O)[C@H](O)[C@H]2O)OC=C2C(=O)OCC[C@H]21`, “inactive”.
Consider `CC1CCC2(O1)C(C)(C)CC(O[C@@H]1O[C@H](CO[C@@H]3OC[C@](O)(CO)[C@H]3O)[C@@H](O)[C@H](O)[C@H]1O)CC2(C)O` (stereo not given in full), for which the Potency result was “inactive”.
Consider `C=C1CCC[C@]2(C)C[C@]3(O)OC(=O)C(C)=C3C[C@@H]12`, for which the Potency entry was “inactive”.
The result for `CCC(C)C(N)C1=NC(C(=O)N[C@@H](CC(C)C)C(=O)N[C@H](CCC(=O)O)C(=O)N[C@H](C(=O)N[C@H]2CCCCNC(=O)[C@H](CC(N)=O)NC(=O)[C@@H](CC(=O)O)NC(=O)[C@H](Cc3cnc[nH]3)NC(=O)[C@@H](Cc3ccccc3)NC(=O)[C@H]([C@@H](C)CC)NC(=O)[C@@H](CCCN)NC2=O)[C@@H](C)CC)CS1` (stereo not given in full) (X1-L[dE]IK[dOrn]I[dF]H[dD]N; lactam 4-C) reads “inactive”; that for `CC1(C)CC(=O)N(CCCCN2CCN(c3ncccn3)CC2)C(=O)C1`, “inactive”; that for `CCN(c1cc(C#CCN2CCOCC2)cc(C(=O)NCc2c(C)cc(C)[nH]c2=O)c1C)C1CCC(N(C)CCOC)CC1` (stereo not given), “inactive”.
For `CC(=O)OCC(=O)O[C@@H]1[C@H]2[C@@H](OC(=O)c3ccccc3)[C@@H](C)C[C@]2(O)[C@H](OC(C)=O)C2(C)[C@H]3CC(C)(C)C(=O)[C@@H]3CC1(OC(C)=O)[C@@H]2OC(C)=O` (stereo not given in full), the Potency result is “inactive”.
In the case of `COC1C2=C(COC2=O)C2(C)CCCC(C)(CO)C2C1OC(=O)c1ccccc1` (stereo not given) it was “inactive”; in that of `C=CC1C(O[C@@H]2O[C@H](CO)[C@@H](O)[C@H](O)[C@H]2O)OC=C(C(=O)OC)C1CC(=O)O` (stereo not given in full), “inactive”; in that of `Cn1c(=O)cc(N2CCCC(N)C2)n(Cc2ccccc2C#N)c1=O` (stereo not given), “inactive”.
In the case of `CC(=O)O[C@H]1[C@H](C)[C@@H](O)[C@H]2[C@@H]1C=C(C(=O)O)[C@H]1C[C@@H]3[C@H]([C@H]21)[C@H]1C(=O)O[C@@H]2CC[C@@]3(C)O[C@]1(O)[C@@H]2C` it was “inactive”; in that of `CCC(C)/C=C(C)/C=C/C1=CC2=C(Cl)C(=O)C(C)(OC(C)=O)C(=O)C2=CN1CCCC(=O)O` (stereo not given), “inactive”.
As for `Cc1ccc2c(c1)C=Cc1cc(C)ccc1C2c1cn(Cc2ccc(C(=O)Nc3nn[nH]n3)o2)c(=O)[nH]c1=S`, the Potency entry was “inactive”.
For `CC1=CCC2C(C)(CO)CCCC2(CO)C1CO` (stereo not given), the Potency entry was “inactive”.
On to `O=C(c1ccc(F)cc1)C1CCN(CCn2c(=O)nc3n(c2=O)CCCC3)CC1`, for which the Potency result is “inactive”.
Consider `CC[C@H]1OC(=O)[C@H](C)[C@@H](OC2C[C@@](C)(OC)[C@@H](O)[C@H](C)O2)[C@H](C)[C@@H](OC2O[C@H](C)C[C@H](NC)[C@H]2O)[C@](C)(O)C[C@@H](C)CN(C)[C@H](C)[C@@H](O)[C@]1(C)O` (stereo not given in full), for which the Potency entry was “inactive”.
With `CC(=O)OCCC(C)CCC1C(C)(O)CCC2C(C)(C)CCCC21C` (stereo not given), the Potency entry is “inactive”.
In the case of `C[C@@H]1CCN(C(=O)CC#N)C[C@@H]1N(C)c1ncnc2[nH]ccc12` it was “inactive”; in that of `CCC(C)/C=C(C)/C=C/C1=CC2=C(Cl)C(=O)C(C)(OC(C)=O)C(=O)C2=CN1C1CCCCN(C(CCC(N)=O)C(=O)O)C1=O` (stereo not given), “inactive”.
In the case of `C/C=C(/C)C(=O)O[C@H]1C=C(C)C[C@H](OC(=O)c2ccc(O)cc2)C2[C@](O)(C(C)C)CC[C@@]21C` (stereo not given in full) it was “inactive”.
Regarding `CN1C(=O)c2ccccc2-n2c(nc3ccccc3c2=O)/C1=C/c1ccccc1`, the Potency result is “inactive”.
As for `C=C1CC2C3(C)C(O)CC(=O)C(C)(C)C3C(OC(C)=O)C(OC(C)=O)C2(C)C2C(=O)OC(C)(C(=O)OC)C(=O)C12C` (stereo not given), the Potency result was “inactive”.
For `COc1cc(N2CCC(N(C)C)CC2)ccc1Nc1ncc(Cl)c(Nc2ccccc2P(C)(C)=O)n1`, the Potency entry was “inactive”.
As for `C=CCc1ccc(O[C@@H]2O[C@H](CO)[C@@H](O)[C@H](O)[C@H]2O)c(OC)c1`, the Potency result is “inactive”.
